For some assays here: Measured potencies and affinities stand elsewhere. The source made the active and inactive calls. Unless noted, how the calls were made is not given here.
Test system: not listed separately
Test: inhibition of 3D7 malaria parasite growth – strain 3D7 (AID 2306);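 further: 0% = DMSO wells and 100% = chloroquine plus artemisinin control wells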
Conditions: P. falciparum 3D7 erythrocytic growth, LDH absorbance, 72 h; at 2 µM; active compounds read high
In the case of CC(=O)C=C1CC(=O)N(C[C@@H](O)[C@H]2O[C@@H]3OC(C)(C)O[C@@H]3[C@H]2O)c2ccccc2N1, the growth inhibition is reported as 90% (active).
For O=C(Nc1cccc(-c2ccc(-c3nc4ccc(C(F)(F)F)cc4[nH]3)cc2)c1)c1ccoc1, the growth inhibition was 98% (active).
With Cc1cc(C2CCN(CCCCNC(=O)c3ccc(-c4ccc(C#N)cc4)cc3)CC2)c(C)cc1O the growth inhibition was 96% (active).
With CNC(=O)CSc1nnc(-c2ccc(C)cc2)c(-c2ccc(C)cc2)n1 the growth inhibition was 94% (active).
For CCN(CC)CCN(CCN(CC)CC)c1ccc(-c2nc3cc(Cl)c(Cl)cc3[nH]2)cc1, the growth inhibition was 101% (active).
For CN(C)CCOc1ccc(/C(=C(/CCCn2ccnc2)c2ccccc2)c2ccc(O)cc2)cc1, the growth inhibition was 101% (active).
For CC(C)c1ccc(Nc2nc(NCCc3cnc[nH]3)nc(NCc3ccccc3)n2)cc1, the growth inhibition was 98% (active).
In the case of Cc1ccc(Oc2ccc(NC(=O)CNc3ccccc3N3CCCC3=O)cc2)cc1, the growth inhibition is reported as 98% (active).
For CC1(C)N=C(N)N=C(N)N1OCCc1ccccc1, the growth inhibition was 96% (active).
With OC(COCc1ccc(-c2ccccc2)cc1)CN1CCCCC1 (stereo not given) the growth inhibition was 99% (active).
For COc1ccc(-c2csc(NC(=O)CCC(=O)O)n2)cc1OC, the growth inhibition was 94% (active).
For CCCC(=O)Nc1ccc(OCCCN(Cc2ccccc2F)c2ccc(C#N)c(C(F)(F)F)c2)cc1, the growth inhibition was 89% (active).
In the case of Cc1cccc2[nH]c(-c3ccc(-c4ccc(CNCc5ccc(CN)cc5)cc4)cc3)nc12, the growth inhibition is reported as 100% (active).
For NC(N)=NC(=O)Nc1ccc(Cl)c(Cl)c1, the growth inhibition was 95% (active).
In the case of COCCNCc1cccc(-c2ccccc2CN(C(=O)c2ccc3c(c2)OCO3)c2ccc(OC)cc2)c1, the growth inhibition is reported as 90% (active).
With FC(F)(F)c1cccnc1N1CCC(Nc2nc3ccc(Cl)cc3[nH]2)CC1 the growth inhibition was 93% (active).
For c1ccc2c(Nc3ccc(Cc4ccc(Nc5c6ccccc6nc6ccccc56)cc4)cc3)c3ccccc3nc2c1, the growth inhibition was 101% (active).
In the case of COc1cc(F)c2nccc([C@@H](O)CN3CC[C@H](NCc4ccc5c(n4)NC(=O)CS5)[C@H](F)C3)c2c1, the growth inhibition is reported as 87% (active).
With COc1ccc(-c2nc(-c3ccc([N+](=O)[O-])cc3)no2)cc1OC the growth inhibition was 96% (active).
For N#Cc1ccc(-c2ccc(C(=O)NCCCCN3CCC(c4ccc5c(c4OCC(N)=O)CCCC5)CC3)cc2)cc1, the growth inhibition was 87% (active).
For CC1CN(CC(O)Cn2c3ccc(Br)cc3c3cc(Br)ccc32)CC(C)O1 (stereo not given), the growth inhibition was 102% (active).
For N#Cc1cccc(C(=O)Nc2cccc(-c3cccc(CN4CCNCC4)c3)c2)c1, the growth inhibition was 89% (active).
In the case of COCCNCc1cccc(C#Cc2cc3ncnc(Nc4ccc(OCc5cccc(F)c5)c(Cl)c4)c3s2)n1, the growth inhibition is reported as 99% (active).
In the case of Cc1cccc(-c2ccc3c(c2)CC(NCc2cccc(-n4ccnc4)c2)C3)c1 (stereo not given), the growth inhibition is reported as 101% (active).
In the case of Nc1nc(N)c2c(ccc3c2ccn3Cc2ccccc2)n1, the growth inhibition is reported as 96% (active).
In the case of COc1ccc(-c2cccc(NC(=O)c3cccc(Cl)c3)c2)cc1CN1CCC(O)CC1, the growth inhibition is reported as 98% (active).
With Cc1cccc2[nH]c(-c3ccc(-c4cccc(CNCc5ccccc5)c4)cc3)nc12 the growth inhibition was 102% (active).
For FC(F)(F)c1ccc2nc(-c3ccc(-c4cccc(CN5CCC(CCN6CCCCC6)CC5)c4)cc3)[nH]c2c1, the growth inhibition was 101% (active).
In the case of CN1CCC(C(=O)Nc2ccc(-c3ccc(-c4nc5ccccc5[nH]4)s3)cc2)CC1, the growth inhibition is reported as 99% (active).
With COc1ccc(Nc2nccc(NCC(O)c3ccc(C(F)(F)F)cc3)n2)cc1 (stereo not given) the growth inhibition was 98% (active).
For CC(C)Cc1cn(-c2nc(-c3nc4ccccc4[nH]3)cs2)c2ccncc12, the growth inhibition was 102% (active).
In the case of CC1=C(C(=O)Nc2cc3cn[nH]c3cc2F)C(c2cccc(O)c2F)CC(=O)N1 (stereo not given), the growth inhibition is reported as 97% (active).
For O=C(Nc1ccccc1)c1ccc(N2CCC(COc3cccc(C(F)(F)F)c3)CC2)nc1, the growth inhibition was 96% (active).
For CN(C)c1nc2cc(-n3cnc4cc(-c5ccc(Cl)cc5)sc4c3=O)ccc2n1CCCN1CCCC1, the growth inhibition was 97% (active).
For O=C(NCC1CCC(C(=O)O)CC1)c1ccc(/C=C/C(=O)N2CCc3ccccc3C2c2ccc3c(c2)OCO3)cc1 (stereo not given), the growth inhibition was 91% (active).
In the case of COc1ccc(CN(C)CCCOc2ccc(NC(=O)C=Cc3ccc(C(C)(C)C)cc3)cc2)cc1OC, the growth inhibition is reported as 101% (active).
For CC(C)CCCC(C)NC[C@@H](O)[C@H](Cc1ccccc1)NC(=O)c1cc(N2CCCC2=O)cc(N(c2ccccc2)S(C)(=O)=O)c1 (stereo not given in full), the growth inhibition was 99% (active).
With CC(C)CCNC(=O)C1Cc2c([nH]c3ccc(Br)cc23)C2(CCN(Cc3ccccc3)CC2)N1 (stereo not given) the growth inhibition was 96% (active).
In the case of CN1CCN(c2ccnc3cc4ccccc4cc23)CC1, the growth inhibition is reported as 93% (active).
With Cc1noc(C)c1-c1cccc(CNCc2cccc(-c3ccc(-c4nc5ccccc5[nH]4)s3)c2)c1 the growth inhibition was 101% (active).

Target: Calcium-dependent protein kinase 1 (Plasmodium falciparum (isolate 3D7)) (UniProt P62344)
Sequence (P62344 whole entry, looked up): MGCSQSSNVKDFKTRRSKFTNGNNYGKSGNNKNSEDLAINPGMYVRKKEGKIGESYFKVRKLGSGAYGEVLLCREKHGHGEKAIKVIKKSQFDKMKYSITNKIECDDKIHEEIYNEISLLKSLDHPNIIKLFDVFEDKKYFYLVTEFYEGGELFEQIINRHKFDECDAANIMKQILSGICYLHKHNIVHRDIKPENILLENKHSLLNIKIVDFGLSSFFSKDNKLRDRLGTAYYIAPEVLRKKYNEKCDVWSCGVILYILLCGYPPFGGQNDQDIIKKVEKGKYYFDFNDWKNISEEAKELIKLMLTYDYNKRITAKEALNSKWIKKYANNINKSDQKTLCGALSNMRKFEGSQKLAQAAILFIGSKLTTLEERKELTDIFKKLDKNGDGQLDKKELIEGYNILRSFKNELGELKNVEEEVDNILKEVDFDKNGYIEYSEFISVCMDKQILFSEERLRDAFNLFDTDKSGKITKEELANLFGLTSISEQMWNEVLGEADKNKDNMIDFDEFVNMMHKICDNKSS
Test: PfCDPK1 kinase inhibitors, biochemical, TCAMS library (AID 1159585; cut-off not given, nearly all actives have IC50 up to about 0.98 µM;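 further: inhibitors leave more ATP so luminescence rises with inhibition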)
Conditions: recombinant PfCDPK1, Kinase-Glo ATP depletion luminescence
For CC(=O)C=C1CC(=O)N(C[C@@H](O)[C@H]2O[C@@H]3OC(C)(C)O[C@@H]3[C@H]2O)c2ccccc2N1, the outcome was “inactive”.
With O=C(Nc1cccc(-c2ccc(-c3nc4ccc(C(F)(F)F)cc4[nH]3)cc2)c1)c1ccoc1 the outcome was “inactive”.
In the case of Cc1cc(C2CCN(CCCCNC(=O)c3ccc(-c4ccc(C#N)cc4)cc3)CC2)c(C)cc1O, the outcome is reported as “inactive”.
With CNC(=O)CSc1nnc(-c2ccc(C)cc2)c(-c2ccc(C)cc2)n1 the outcome was “inactive”.
With CCN(CC)CCN(CCN(CC)CC)c1ccc(-c2nc3cc(Cl)c(Cl)cc3[nH]2)cc1 the outcome was “inactive”.
For CN(C)CCOc1ccc(/C(=C(/CCCn2ccnc2)c2ccccc2)c2ccc(O)cc2)cc1, the outcome was “inactive”.
With CC(C)c1ccc(Nc2nc(NCCc3cnc[nH]3)nc(NCc3ccccc3)n2)cc1 the outcome was “inactive”.
For Cc1ccc(Oc2ccc(NC(=O)CNc3ccccc3N3CCCC3=O)cc2)cc1, the outcome was “inactive”.
In the case of CC1(C)N=C(N)N=C(N)N1OCCc1ccccc1, the outcome is reported as “inactive”.
In the case of OC(COCc1ccc(-c2ccccc2)cc1)CN1CCCCC1 (stereo not given), the outcome is reported as “inactive”.
In the case of COc1ccc(-c2csc(NC(=O)CCC(=O)O)n2)cc1OC, the outcome is reported as “inactive”.
With CCCC(=O)Nc1ccc(OCCCN(Cc2ccccc2F)c2ccc(C#N)c(C(F)(F)F)c2)cc1 the outcome was “inactive”.
With Cc1cccc2[nH]c(-c3ccc(-c4ccc(CNCc5ccc(CN)cc5)cc4)cc3)nc12 the outcome was “inactive”.
For NC(N)=NC(=O)Nc1ccc(Cl)c(Cl)c1, the outcome was “inactive”.
With COCCNCc1cccc(-c2ccccc2CN(C(=O)c2ccc3c(c2)OCO3)c2ccc(OC)cc2)c1 the outcome was “inactive”.
In the case of FC(F)(F)c1cccnc1N1CCC(Nc2nc3ccc(Cl)cc3[nH]2)CC1, the outcome is reported as “inactive”.
For c1ccc2c(Nc3ccc(Cc4ccc(Nc5c6ccccc6nc6ccccc56)cc4)cc3)c3ccccc3nc2c1, the outcome was “inactive”.
In the case of COc1cc(F)c2nccc([C@@H](O)CN3CC[C@H](NCc4ccc5c(n4)NC(=O)CS5)[C@H](F)C3)c2c1, the outcome is reported as “inactive”.
In the case of COc1ccc(-c2nc(-c3ccc([N+](=O)[O-])cc3)no2)cc1OC, the outcome is reported as “inactive”.
With N#Cc1ccc(-c2ccc(C(=O)NCCCCN3CCC(c4ccc5c(c4OCC(N)=O)CCCC5)CC3)cc2)cc1 the outcome was “inactive”.
In the case of CC1CN(CC(O)Cn2c3ccc(Br)cc3c3cc(Br)ccc32)CC(C)O1 (stereo not given), the outcome is reported as “inactive”.
In the case of N#Cc1cccc(C(=O)Nc2cccc(-c3cccc(CN4CCNCC4)c3)c2)c1, the outcome is reported as “inactive”.
With COCCNCc1cccc(C#Cc2cc3ncnc(Nc4ccc(OCc5cccc(F)c5)c(Cl)c4)c3s2)n1 the outcome was “inactive”.
In the case of Cc1cccc(-c2ccc3c(c2)CC(NCc2cccc(-n4ccnc4)c2)C3)c1 (stereo not given), the outcome is reported as “inactive”.
With Nc1nc(N)c2c(ccc3c2ccn3Cc2ccccc2)n1 the outcome was “inactive”.
For COc1ccc(-c2cccc(NC(=O)c3cccc(Cl)c3)c2)cc1CN1CCC(O)CC1, the outcome was “inactive”.
For Cc1cccc2[nH]c(-c3ccc(-c4cccc(CNCc5ccccc5)c4)cc3)nc12, the outcome was “inactive”.
With FC(F)(F)c1ccc2nc(-c3ccc(-c4cccc(CN5CCC(CCN6CCCCC6)CC5)c4)cc3)[nH]c2c1 the outcome was “inactive”.
In the case of CN1CCC(C(=O)Nc2ccc(-c3ccc(-c4nc5ccccc5[nH]4)s3)cc2)CC1, the outcome is reported as “inactive”.
In the case of COc1ccc(Nc2nccc(NCC(O)c3ccc(C(F)(F)F)cc3)n2)cc1 (stereo not given), the outcome is reported as “inactive”.
With CC(C)Cc1cn(-c2nc(-c3nc4ccccc4[nH]3)cs2)c2ccncc12 the outcome was “inactive”.
In the case of CC1=C(C(=O)Nc2cc3cn[nH]c3cc2F)C(c2cccc(O)c2F)CC(=O)N1 (stereo not given), the outcome is reported as “inactive”.
With O=C(Nc1ccccc1)c1ccc(N2CCC(COc3cccc(C(F)(F)F)c3)CC2)nc1 the outcome was “inactive”.
In the case of CN(C)c1nc2cc(-n3cnc4cc(-c5ccc(Cl)cc5)sc4c3=O)ccc2n1CCCN1CCCC1, the outcome is reported as “inactive”.
For O=C(NCC1CCC(C(=O)O)CC1)c1ccc(/C=C/C(=O)N2CCc3ccccc3C2c2ccc3c(c2)OCO3)cc1 (stereo not given), the outcome was “inactive”.
In the case of COc1ccc(CN(C)CCCOc2ccc(NC(=O)C=Cc3ccc(C(C)(C)C)cc3)cc2)cc1OC, the outcome is reported as “inactive”.
For CC(C)CCCC(C)NC[C@@H](O)[C@H](Cc1ccccc1)NC(=O)c1cc(N2CCCC2=O)cc(N(c2ccccc2)S(C)(=O)=O)c1 (stereo not given in full), the outcome was “inactive”.
For CC(C)CCNC(=O)C1Cc2c([nH]c3ccc(Br)cc23)C2(CCN(Cc3ccccc3)CC2)N1 (stereo not given), the outcome was “inactive”.
With CN1CCN(c2ccnc3cc4ccccc4cc23)CC1 the outcome was “inactive”.
For Cc1noc(C)c1-c1cccc(CNCc2cccc(-c3ccc(-c4nc5ccccc5[nH]4)s3)c2)c1, the outcome was “inactive”.
